# In PubChem BioAssay (NCI):
# Compounds without any hit were thinned out: in the full panel of roughly 83,000, 20% have a hit.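 Interpretation: 100, growth as untreated; towards 0, rising growth inhibition; 0, no net growth; 0 to -100, cell death. Compounds scoring below 10 were considered active.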 Active and inactive are the calls of the source.
# Tested on: K-562 leukemia
# Assay: NCI-60 one-dose screen, 48 h (100 = growth as untreated, 0 = no growth, -100 = all killed)
# Settings: 10 µM unless noted
row,Structure (SMILES),growth
1,COc1ccc(C2CC(c3ccc(OC)c(OC)c3)=NN2C(=O)c2cc(OC)c(OC)c(OC)c2)c(OC)c1 (centres undefined),51.3% (inactive)
2,CCOC(=O)c1c2c(c(C)n1Cc1ccc(OC)cc1)-c1nc(N)ncc1CC2,88.8% (inactive)
3,O=C1N(C2CCCCC2)C(=O)N1C1CCCCC1,55.3% (inactive)
4,O=c1ccn(C2OC(CO)C(O)C2F)c(=O)[nH]1 (centres undefined),117% (inactive)
5,CCCn1cnc2c1c(=O)n(CCCCC(C)=O)c(=O)n2C,90.9% (inactive)
6,CCCCc1nc(Cl)c(CO)n1Cc1ccc(-c2ccccc2-c2nn[nH]n2)cc1,105% (inactive)
7,COc1ccc(C2CC(c3cccc(Nc4ccnc5cc(Cl)ccc45)c3)=NN2C=O)cc1 (centres undefined),14.4% (inactive)
8,O=c1c(O)cccn1CCCNCCCN(CCCn1cccc(O)c1=O)CCCn1cccc(O)c1=O,117% (inactive)
9,COc1ccc2nc(-c3ccc(-n4cncc4-c4ccc(OC)c(N)c4)cc3)sc2c1,90.6% (inactive)
10,Cc1cc(NC(=O)Nc2cc(Cl)ccc2C)no1,80.8% (inactive)
11,O=C1NCN(c2ccccc2)C12CCN(CCCC(c1ccc(F)cc1)c1ccc(F)cc1)CC2,6.41% (active)
12,CCC(O)C(C)(C)C (centres undefined),108% (inactive)
13,COc1ncc(-c2ccc3nccc(C#CCN4CCN(S(C)(=O)=O)CC4)c3c2)cc1NS(=O)(=O)c1ccc(F)cc1F,8.7% (active)
14,O=C(Nc1ccc(Cl)cc1)c1cc2c(cc1O)[nH]c1ccccc12,10.9% (inactive)
15,O=C1c2ccccc2C(=O)c2c1cccc2-n1nnc2ccccc21,95.6% (inactive)
16,Cc1nn(-c2ccccc2)c2c1oc(=O)c1cc(Cl)ccc12,106% (inactive)
17,CCC1=C(c2ccc(OC)cc2)C(C)(C)Oc2c1ccc(O)c2CN1CCCC1,-24.9% (active)
18,O=C(NCCc1ccccc1)C1CCC(=O)N1Cc1ccc(Br)cc1 (centres undefined),107% (inactive)
19,N#Cc1ccc(NC(=O)Nc2ccc(Oc3ccc(NC(=O)Nc4ccc(C#N)cc4)cc3)cc2)cc1,0.451% (active)

row,Structure (SMILES),growth
1,COc1ccc2c(c1)C(=O)c1c-2c(OCCN(C)C)nc2cc(OC)ccc12,-47.7% (active)
2,O=C(Nc1cccc([N+](=O)[O-])c1)c1cccc(C(=O)Nc2cccc([N+](=O)[O-])c2)c1,91.2% (inactive)
3,CCCCCCCCCCCCCCCCCC1=NC(C)(C)CN1CCO,-49.5% (active)
4,COc1ccc(OC)c(NC(=O)c2cc3oc4ccccc4c3cc2O)c1,86.4% (inactive)
5,CN1C(=O)/C(=C/c2nc(-c3cccc(F)c3)n3ccccc23)c2ccccc21,79.7% (inactive)
6,O=C(CN1CCCCC1)Sc1nnc2sc3ccccc3n12,99.6% (inactive)
7,C[C@]12CC[C@@H]3c4ccc(O)c([N+](=O)[O-])c4CC[C@H]3[C@@H]1CC[C@@H]2NS(=O)(=O)c1cccc(Br)c1,8.39% (active)
8,Cc1ccsc1/C=C/C1=NCCCN1C,101% (inactive)
9,CCCCCCCCCCSc1ncnc2nc[nH]c12,48.5% (inactive)
10,C[n+]1c2ccccc2c(NC2CCNCC2)c2[nH]c3ccccc3c21,12.7% (inactive)
11,COc1cccc2c1O/C(=C\c1c([N+](=O)[O-])ncn1C)C2=O,89.9% (inactive)
12,CC[C@@H]1OC(=O)[C@H](C)[C@@H](O[C@H]2C[C@@](C)(OC)[C@@H](O)[C@H](C)O2)[C@H](C)[C@@H](O[C@@H]2O[C@H](C)C[C@H](N(C)C)[C@H]2O)[C@](C)(O)C[C@@H](C)[C@@H]2N[C@@H](COCCOC)O[C@H]([C@H]2C)[C@]1(C)O,103% (inactive)
13,O=C1C[C@@H]2/C(=C(O)\C=C\c3ccccc3)C(=O)C=C[C@@H]2O1,14.3% (inactive)
14,Cc1cc2c(cc1[N+](=O)[O-])NC(CNC(C)C)CC2 (centres undefined),96.5% (inactive)
15,CCCCN(CCCC)CCCOC(=O)c1ccc(N)cc1,96.5% (inactive)
16,C=C(C[C@](O)(C(=O)/C=C/c1ccc(Cl)cc1)C(=O)OC)c1ccccc1,50.7% (inactive)
17,CCN1C[C@@H](C)n2c(c(O)c3c(=O)n(Cc4ccc(F)c(Cl)c4)nc(C(=O)NC)c32)C1=O,42% (inactive)
18,Cc1nnc(Nc2ccc(NC(=O)Nc3ccc(Cl)cc3)cc2)c2ccccc12,-16.7% (active)

# Tested on: MALME-3M melanoma
# Assay: as above
# Settings: 10 µM unless noted
row,Structure (SMILES),growth
1,COc1ccc(C2CC(c3ccc(OC)c(OC)c3)=NN2C(=O)c2cc(OC)c(OC)c(OC)c2)c(OC)c1 (centres undefined),86.7% (inactive)
2,CCOC(=O)c1c2c(c(C)n1Cc1ccc(OC)cc1)-c1nc(N)ncc1CC2,132% (inactive)
3,O=C1N(C2CCCCC2)C(=O)N1C1CCCCC1,-16.9% (active)
4,O=c1ccn(C2OC(CO)C(O)C2F)c(=O)[nH]1 (centres undefined),116% (inactive)
5,CCCn1cnc2c1c(=O)n(CCCCC(C)=O)c(=O)n2C,113% (inactive)
6,CCCCc1nc(Cl)c(CO)n1Cc1ccc(-c2ccccc2-c2nn[nH]n2)cc1,101% (inactive)
7,COc1ccc(C2CC(c3cccc(Nc4ccnc5cc(Cl)ccc45)c3)=NN2C=O)cc1 (centres undefined),55.8% (inactive)
8,O=c1c(O)cccn1CCCNCCCN(CCCn1cccc(O)c1=O)CCCn1cccc(O)c1=O,108% (inactive)
9,COc1ccc2nc(-c3ccc(-n4cncc4-c4ccc(OC)c(N)c4)cc3)sc2c1,131% (inactive)
10,Cc1cc(NC(=O)Nc2cc(Cl)ccc2C)no1,191% (inactive)
11,O=C1NCN(c2ccccc2)C12CCN(CCCC(c1ccc(F)cc1)c1ccc(F)cc1)CC2,39.9% (inactive)
12,CCC(O)C(C)(C)C (centres undefined),117% (inactive)
13,COc1ncc(-c2ccc3nccc(C#CCN4CCN(S(C)(=O)=O)CC4)c3c2)cc1NS(=O)(=O)c1ccc(F)cc1F,-32.3% (active)
14,O=C(Nc1ccc(Cl)cc1)c1cc2c(cc1O)[nH]c1ccccc12,23.1% (inactive)
15,O=C1c2ccccc2C(=O)c2c1cccc2-n1nnc2ccccc21,132% (inactive)
16,Cc1nn(-c2ccccc2)c2c1oc(=O)c1cc(Cl)ccc12,106% (inactive)
17,CCC1=C(c2ccc(OC)cc2)C(C)(C)Oc2c1ccc(O)c2CN1CCCC1,-9.28% (active)
18,O=C(NCCc1ccccc1)C1CCC(=O)N1Cc1ccc(Br)cc1 (centres undefined),96.7% (inactive)
19,N#Cc1ccc(NC(=O)Nc2ccc(Oc3ccc(NC(=O)Nc4ccc(C#N)cc4)cc3)cc2)cc1,54.4% (inactive)

row,Structure (SMILES),growth
1,COc1ccc2c(c1)C(=O)c1c-2c(OCCN(C)C)nc2cc(OC)ccc12,-39.9% (active)
2,O=C(Nc1cccc([N+](=O)[O-])c1)c1cccc(C(=O)Nc2cccc([N+](=O)[O-])c2)c1,49.5% (inactive)
3,CCCCCCCCCCCCCCCCCC1=NC(C)(C)CN1CCO,11.8% (inactive)
4,COc1ccc(OC)c(NC(=O)c2cc3oc4ccccc4c3cc2O)c1,69.7% (inactive)
5,CN1C(=O)/C(=C/c2nc(-c3cccc(F)c3)n3ccccc23)c2ccccc21,57.6% (inactive)
6,O=C(CN1CCCCC1)Sc1nnc2sc3ccccc3n12,97.5% (inactive)
7,C[C@]12CC[C@@H]3c4ccc(O)c([N+](=O)[O-])c4CC[C@H]3[C@@H]1CC[C@@H]2NS(=O)(=O)c1cccc(Br)c1,31.1% (inactive)
8,Cc1ccsc1/C=C/C1=NCCCN1C,97% (inactive)
9,CCCCCCCCCCSc1ncnc2nc[nH]c12,102% (inactive)
10,C[n+]1c2ccccc2c(NC2CCNCC2)c2[nH]c3ccccc3c21,-15.7% (active)
11,COc1cccc2c1O/C(=C\c1c([N+](=O)[O-])ncn1C)C2=O,92.4% (inactive)
12,CC[C@@H]1OC(=O)[C@H](C)[C@@H](O[C@H]2C[C@@](C)(OC)[C@@H](O)[C@H](C)O2)[C@H](C)[C@@H](O[C@@H]2O[C@H](C)C[C@H](N(C)C)[C@H]2O)[C@](C)(O)C[C@@H](C)[C@@H]2N[C@@H](COCCOC)O[C@H]([C@H]2C)[C@]1(C)O,99.5% (inactive)
13,O=C1C[C@@H]2/C(=C(O)\C=C\c3ccccc3)C(=O)C=C[C@@H]2O1,-35.1% (active)
14,Cc1cc2c(cc1[N+](=O)[O-])NC(CNC(C)C)CC2 (centres undefined),117% (inactive)
15,CCCCN(CCCC)CCCOC(=O)c1ccc(N)cc1,93% (inactive)
16,C=C(C[C@](O)(C(=O)/C=C/c1ccc(Cl)cc1)C(=O)OC)c1ccccc1,95.7% (inactive)
17,CCN1C[C@@H](C)n2c(c(O)c3c(=O)n(Cc4ccc(F)c(Cl)c4)nc(C(=O)NC)c32)C1=O,5.1% (active)
18,Cc1nnc(Nc2ccc(NC(=O)Nc3ccc(Cl)cc3)cc2)c2ccccc12,-9.9% (active)
